Reference: PubChem BioAssay AID488841 (Sanford-Burnham Center for Chemical Genomics, 2010)
Hit rate of the full screen: of about 1,400 compounds, about 380 (27%) were called active.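 Rule for the calls: active = mean inhibition above 50% across duplicate retests at 10 µM; inactive = the rest.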 This is one part of the list.

experiment: yeast NALP1 reporter signal suppression – S. cerevisiae, luminescence, single concentration, NALP1 inhibitor project, confirmation (AID 488841);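 note: plate controls were DMSO in galactose medium for no effect and cells in plain SD medium for full effect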; details: S. cerevisiae NALP1/ASC/Caspase-1 reporter, beta-gal luminescence; at 10 µM; stronger effect = higher value

inhibition, inactive:
COc1cc(C=O)ccc1Oc1nnnn1-c1ccccc1 35%
Fc1ccc(N2CCN(Cc3cnc(Oc4ccc(Br)cc4)s3)CC2)cc1 25.8%
CCCOc1ccc(C(=O)c2nc3c(n2O)CCCCC3)cc1 22.7%
CCOCCCNCc1ccc(OCc2ccccc2Cl)cc1 49.2%
O=S(=O)(CC(CN1CCCCC1)N1CCCCC1)c1ccc2ccccc2c1 (stereo unspecified) 39.3%
O=C(c1cccc([N+](=O)[O-])c1)n1nc(-c2ccccc2)nc1NCc1ccccc1 37%
Cc1ccc(C(=O)NCc2ccco2)cc1S(=O)(=O)Nc1cccc(Cl)c1 25.1%
Cn1c(=O)c([N+](=O)[O-])c(-n2cnc3ccccc32)c2ccccc21 37%
Cc1cc(Br)ccc1OCCn1ccnc1 43%
O=C(c1cccc(F)c1)N1CCN(c2cc(N3CCCCC3)c(F)cc2[N+](=O)[O-])CC1 46.2%
Cc1ccc(C(=O)CCC(=O)O)cc1 37%
O=C1/C(=C/c2ccco2)Cc2ccccc21 38.1%
Cc1c(C)c2cc(Cl)c(O)c(CN3CCCCC3)c2oc1=O 31.9%
Cc1nc2nc3c(cn2n1)C(=O)CCC3 6.55%
COc1ccccc1C/C(N)=N/OC(=O)c1cccc([N+](=O)[O-])c1C 37.2%
Cc1cccc(OC(=O)c2cn(C)nc2C(F)(F)F)c1C 43.7%
Cc1nc(-c2ccccc2)cn2c1nc1ccccc12 49%
CN(C)C(CNC(=O)CCCOc1ccccc1)c1ccco1 (stereo unspecified) 30.6%
O=C(CC1Sc2ncnn2C1=O)Nc1ccc(Br)cc1 (stereo unspecified) 41.1%
COCCNC(=O)c1ccc(C)c(S(=O)(=O)Nc2ccc(C)cc2)c1 32.9%
O=C(Nc1ccc(Cl)c(Cl)c1)c1ccncc1 49.2%
CC1CCCC(C)N1C(=O)CN1CCN(c2nc(-c3ccc(F)cc3)cs2)CC1 (stereo unspecified) 19.6%
COC(=O)c1ccc(/C=C(\C#N)C(=O)NC(C)c2ccccc2)cc1 (stereo unspecified) 23.2%
Cc1cccc(C)c1OCC(=O)Nn1c(=O)[nH]c2ccccc2c1=O 32.6%
Cc1cc(C=C2C(=O)c3ccccc3C2=O)c(C)n1C 39%
COc1ccc(N=c2cc(-c3ccc(OC)cc3)oc3ccccc23)cc1 49.6%
O=C(Nc1nc(-c2ccco2)c(-c2ccco2)s1)C1CCC1 39%
CCCCN(CC)S(=O)(=O)c1ccccc1 -8.3%
CCOc1ccc(NC(=O)c2cc3c(C)nc4ccccc4c3o2)cc1 17.3%
COc1ccc2c(c1)C1=NN(/C(C)=C/C(C)=O)C(c3cccc(F)c3)C1CC2 (stereo unspecified) 42.1%
COc1cccc(C2c3c(-c4ccccc4O)n[nH]c3C(=O)N2Cc2ccco2)c1 (stereo unspecified) 29.4%
O=C(COC(=O)c1cccs1)Nc1nc(-c2ccccc2)cs1 34%
COc1ccc(-c2[nH]ncc2CN2CCC(OCc3ccccn3)CC2)c(F)c1 23.8%
Cc1cccc(/C(N)=N/OC(=O)c2cccc3ccccc23)c1 28.9%
CC(=O)C1=C(O)C(=O)N(CCC(=O)O)C1c1ccc(Cl)cc1Cl (stereo unspecified) 24.1%
CC(=O)Nc1ccc(C(=O)CSc2nnc(Cc3ccccc3)o2)cc1 11.8%
O=C(N/N=C/c1cc2c3c(c1O)CCCN3CCC2)c1ccccc1O 25.8%
CCOc1c(Cl)cc(CNCC(C)C)cc1OC 32.7%
O=C(c1ccccc1)c1c2c(cc3sc4ccccc4[n+]13)-c1cccc3cccc-2c13 35.5%
Cc1cccc(Cn2c(C(C)(C)C)cc3cccnc32)c1 26%
CCOC(=O)c1c(C)n(C)c2cc(-c3ccc(C)cc3)c(O)cc12 24.9%
Cn1cc(CC(=O)Nc2cccc(C#N)c2)c2ccccc21 26.6%
CC(C)c1nc(SCC(=O)Nc2ccc3c(c2)OCCO3)n[nH]1 19.3%
CC(C)Oc1ccc(OCCNC2CCCC2)cc1 35.8%
CCSc1nnc(-c2cnn(-c3ccccc3)c2-n2cccc2)n1C 26.1%
Cc1cc(C)c(S(=O)(=O)Nc2cc(SCC(=O)O)c(O)c3ccccc23)cc1C 22.2%
NC(C(=O)O)C1CC(Cl)=NO1 (stereo unspecified) 24.8%
COCCn1c(SCC(=O)NC(=O)NC(C)(C)C)nc2ccccc21 27.5%
c1ccc(CCNc2nc(-c3cccnc3)cs2)cc1 32.7%
CCc1ccc(OCCNC(=O)OCc2ccccc2)cc1 48.8%
O=C(CSc1nnnn1C1CCCCC1)N1c2ccccc2Sc2ccccc21 35.8%
COc1ccc(-c2csc(N3C(=O)C4C5c6ccccc6C(c6ccccc65)[C@@H]4C3=O)n2)cc1 (stereo partly specified) 45.8%
O=c1c(Br)c(N2CCCC2)cnn1-c1ccccc1 41.4%
O=C1c2ccccc2C(=O)c2cc(NC(=O)C3CC3)ccc21 44%
CCOC(=O)C1=C(O)c2ccccc2C(=O)/C1=C\c1ccc(C)cc1 30.2%
Clc1ccc(C2=NNC(=NCc3ccc4c(c3)OCO4)SC2)cc1 27.9%
CC(C)NCCOCCOc1ccc(Cl)cc1Br 35.1%
COc1ccc(CNCCSc2nnnn2C)cc1OC 49%
CCOC(=O)c1c(C)[nH]c(C)c1C(=O)COC(=O)c1cc2ccccc2cc1O 37.1%
O=C(Nc1nc2c(c(=O)[nH]1)CCCC2)C1CC1 27%
COC1=C(Nc2ccc(O)cc2)C(=O)c2ccccc2C1=O 32.3%
Cc1cc(Cl)c(OCCCCN2CCOCC2)c(Br)c1 40.9%
CN(CC(=O)NC(=O)NCc1ccccc1)Cc1cccc(Cl)c1Cl 32.5%
Oc1ccccc1C1N=C(c2ccccc2)NC(c2ccccc2)=N1 16.1%
O=[N+]([O-])c1cc(Cc2ccccc2)cc(C=Nc2ccc(N3CCOCC3)cc2)c1O 47.5%
COc1cccc(C(=O)N2CCCC(c3nc(-c4cccs4)no3)C2)c1 (stereo unspecified) 29.9%
CCOc1ccc(NC(=O)CSc2nnc(C)n2Cc2ccccc2)cc1 26.8%
COC(=O)c1ccc(C(=O)OC)c(NC(=O)COC(=O)C2CCCCC2)c1 7%
O=S(=O)(N1CCCCC1)N1CCN(c2ccc(F)cc2)CC1 29.6%
O=S(=O)(/N=C/c1c(O)ccc2ccccc12)c1cccs1 29.8%
CN(C)S(=O)(=O)c1ccc(N2CCCC2)c(C(=O)Nc2nc3ccccc3s2)c1 36.7%
COc1ccc(NCc2ccc([N+](=O)[O-])s2)cc1 14.8%
O=C(COc1cccc2ccccc12)N1CCN(c2ccccc2)CC1 48.1%

inhibition, active:
Cc1ccn2cc(-c3ccc(NC(=O)c4ccco4)cc3)nc2c1 82.7%
O=c1sc(Nc2ccccc2)nc2ccsc12 78.8%
Cc1ccc2occ(C(=O)c3ccco3)c(=O)c2c1 58.4%
Cc1ccc(-n2nnnc2C(Cl)c2nnnn2-c2ccc(C)cc2)cc1 71.5%
CC1(C)CCSC(/C=C/c2ccccc2)=N1 84%
O=C(c1nnsc1S(=O)c1ccc(Cl)cc1)N1CCOCC1 (stereo unspecified) 76.7%
O=C(Nc1cc(Cl)ccc1-n1cncn1)c1ccc([N+](=O)[O-])s1 90.7%
O=CC1=C(c2ccccc2)Oc2ccccc2O1 94.8%
O=C1C2C(C(=O)N1/N=C/c1cc(Br)cc([N+](=O)[O-])c1O)C1C=CC2C12CC2 (stereo unspecified) 59.4%
Cc1ccc(OC(=S)Nc2ccc(O)cc2)cc1 90.7%
CC(C)NC(=O)CCCOc1ccc(Cl)cc1Cl 54.9%
CCOc1ccc(S(=O)(=O)N2c3ccccc3CC2C)cc1 (stereo unspecified) 54.5%
O=C(NCCCc1ccccc1)c1ccccc1O 53%
NCCS 55.1%
C#C[C@]1(O)CC[C@H]2[C@@H]3CCC4=C(CCC(=O)C4)[C@H]3CC[C@@]21C 59.2%
CCCSc1ccc2nc(-c3ccccc3)cn2c1 75.4%
O=C(Nc1ccccc1)N1CCc2ccccc2C1 62%
Cc1ccc(C(C[N+](=O)[O-])c2c(C)[nH]n(-c3ccccc3)c2=O)cc1 (stereo unspecified) 78.1%
COc1ccc(Nc2cc(C)c3ccc(O)cc3n2)cc1 89.7%
C=CCNC(=O)/C(C#N)=C/c1c(C)nn(-c2ccccc2)c1Cl 60.3%
N#CC(C#N)=C(Nc1ccc(F)cc1)SCc1cccc(Br)c1 50.1%
CC(C)(C)OC(=O)NCCCCCc1nnc(SCc2ccccc2)o1 56.6%
Nc1ccc(C(=O)Nc2nc3ccccc3s2)cc1 69.7%
CCOC(=O)c1c(-c2ccccc2)nc2ccccn12 99.4%
CCCOc1ccccc1NC(=O)/C=C/C(N)=O 71.2%
CCCC(=O)c1ccc(-c2ccccc2)cc1 52.4%
Brc1ccc(C=Nc2ccc(Nc3ccccc3)cc2)s1 51.1%
O=C(/C=C/c1ccccc1Cl)c1ccc[nH]1 73%
